A number with no mark means an inactive call.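 How the source made its calls: active = AUC reduced over 20% with Padj below 0.05 in at least 2 of 3 replicates; inactive = otherwise.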

The test relates to Collinsella aerofaciens. In words: growth AUC relative to DMSO control (median of replicates) (fraction); higher = more growth (less inhibition), active = hit call of the paper. The settings on record: 20 µM; 24 h. In outline: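 Each value is the median of three biological replicates, grown on separate days, of a gut bacterial monoculture incubated anaerobically at 37 °C in mGAM with 20 µM compound (1% DMSO). Cultures started at OD600 0.05 and were read at OD600 hourly for 24 h, with the minimum OD set to 0. Area under the growth curve was normalised to the plate median of solvent-only wells, or to row and column medians on the industrial chemical plate.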
Turning to `CCC(C)(c1ccc(O)cc1)c1ccc(O)cc1`, the “growth AUC” value is 1. For the compound `C[n+]1ccc(-c2cc[n+](C)cc2)cc1.O.[Cl-].[Cl-]`, the “growth AUC” value was 0.947. Regarding `C=CCC1=C(C)C(OC(=O)C2C(C=C(C)C)C2(C)C)CC1=O` (mixture of isomers), the “growth AUC” value is 0.941. For the compound `CCOP(=S)(OCC)SCS(=O)CC` (centres undefined), the “growth AUC” value was 1.01.

Turning to `CC1=C(C(=O)Nc2ccccc2)SCCO1`, the “growth AUC” value was 1.03. The figure for `CC(C)Nc1nc(Cl)nc(NC(C)C)n1` is 0.961; for `CNC(=O)Oc1cc(C)cc(C(C)C)c1` it is 0.952; for `C=CCN(CC=C)C(=O)C(Cl)Cl` it is 0.978. For `CCS(=O)Cc1ccccc1OC(=O)NC` (centres undefined) the value was 0.977; for `CNC1=C(c2cccc(C(F)(F)F)c2)C(=O)C(c2ccccc2)O1` (centres undefined), 1.02; for `CC/C(=N\OC/C=C/Cl)C1=C(O)CC(C2CCOCC2)CC1=O` (centres undefined), 1.03.

With `CC(COc1ccc(Oc2ccccc2)cc1)Oc1ccccn1` (centres undefined), the “growth AUC” value was 0.994.

`COCCOC(=O)C(C#N)(C(=O)c1ccccc1C(F)(F)F)c1ccc(C(C)(C)C)cc1` (centres undefined): the “growth AUC” value was 0.885. The figure for `O=c1oc2ccccc2c(O)c1C1CC(c2ccc(OCc3ccc(C(F)(F)F)cc3)cc2)Cc2ccccc21` (mixture of isomers) is 0.788 (active); for `CN(C)C1CSSSC1.O=C(O)C(=O)O` it is 1.03; for `OC(c1ccc(Cl)cc1)(c1ccc(Cl)cc1)C(Cl)(Cl)Cl` it is 0.973. As to `Cc1cc(C2CC2)nc(Nc2ccccc2)n1`, the “growth AUC” value is 0.953. The figure for `CCC(CC)Nc1c([N+](=O)[O-])cc(C)c(C)c1[N+](=O)[O-]` is 0.909.

Regarding `CCCSC(=O)N(CCC)CCC`, the “growth AUC” value is 0.967. Consider `C[C@@H](Oc1ccc(Cl)cc1Cl)C(=O)O`, for which the “growth AUC” value is 0.977. In the case of `CCOP(=S)(OCC)Oc1cc(-c2ccccc2)on1`, the “growth AUC” value was 0.942. As for `O=C(O)c1cc(Cl)ccc1Cl`, the “growth AUC” value is 0.952. For the compound `OCC(O)CCl` (centres undefined), the “growth AUC” value is 1.01.

As to `Cc1ccc2nc3sc(=O)sc3nc2c1`, the “growth AUC” value is 0.982. The figure for `CC(Cl)(Cl)C(=O)O` is 1.02; for `CCNc1nc(NC(C)C(C)C)nc(SC)n1` (centres undefined) it is 1.05; for `CCCCCCCC(=O)Oc1c(I)cc(C#N)cc1I` it is 0.989. Consider `COP(=S)(OC)Oc1cc(Cl)c(Br)cc1Cl`, for which the “growth AUC” value was 0.978. As to `C=CCN=C=S`, the “growth AUC” value was 1.02. The figure for `COC(=O)c1ccccc1S(=O)(=O)NC(=O)Nc1nc(C)cc(C)n1` is 0.949. Turning to `CNC(=O)O/N=C(\SC)C(=O)N(C)C`, the “growth AUC” value was 0.999. For the compound `CC(Cc1ccc(C(C)(C)C)cc1)CN1CCCCC1` (centres undefined), the “growth AUC” value is 0.959. `CC1=NNC(=O)N(/N=C/c2cccnc2)C1`: the “growth AUC” value is 1.1. On to `c1ccc(-c2ccccc2)cc1`, for which the “growth AUC” value is 0.963. For `CN1CSC(=S)N(C)C1` the value was 1.07; for `COC(=O)NC(=S)Nc1ccccc1NC(=S)NC(=O)OC`, 1.01; for `C=CC1(C)OC(=O)N(c2cc(Cl)cc(Cl)c2)C1=O` (centres undefined), 0.999. As for `ClC1=C(Cl)C2(Cl)C3C4C=CC(C4)C3C1(Cl)C2(Cl)Cl` (centres undefined), the “growth AUC” value was 1.01. Take `CC(C)OP(=O)(OC(C)C)SCc1ccccc1`: the “growth AUC” value was 1.
